High-throughput results (PubChem)
Only some compounds are listed: those with a hit (about 3.5% of all), similar ones and a draw of the others.
MITF primary – MITF inhibitors, primary screen, biochemical, AlphaScreen, human | Microphthalmia-associated transcription factor (Homo sapiens), O75030 | AlphaScreen MITF homodimerization, bead proximity signal | inhibition, % at 2.6 µM | 0.91% of 650,000 active; in the data active = inhibition above about 50%
GPR151 ag – activators of human GPR151, primary screen, cell-based, PathHunter beta-arrestin, luminescence; G-protein coupled receptor 151 (Homo sapiens), Q8TDV0; PathHunter beta-arrestin GPR151 cells; activation, % at 11.2 µM; 1% of 650,000 active; in the data active = activation above about 4.9%
TEAD-YAP block – TEAD-YAP interaction inhibition, primary screen, TEAD-YAP interaction inhibitor project, luminescence, HEK-TIYL cells. AID 1259422, 2018. TEAD-Gal4/YAP UAS-luciferase luminescence. 1.4% of 640,000 active. inhibition, % at 9.12 µM; in the data active = inhibition above about 32%
FBW7 act – FBW7 E3 ligase activators, primary screen, biochemical, AlphaScreen, human; AID 1259310, 2017; 0.13% of 650,000 active; normalized activity (activation), % at 26.1 µM; AlphaScreen FBW7–phospho-cyclin E peptide binding, activator screen; in the data active = normalized activity above about 1.9%;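 note: purified mutant Fbw7 with reduced substrate affinity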
Numbers stand for hits; i = inactive.

SMILES | MITF primary | GPR151 ag | TEAD-YAP block | FBW7 act
C=CCN(c1ccc(C(=O)Nc2cccnc2)cc1)S(C)(=O)=O | i | i | i | i
CCOc1ccccc1C1C=C(c2ccc(OC)cc2)Nc2ncnn21 (stereo not given) | i | i | 56 | i
CC(=O)N(/C=C1\Sc2ccccc2C1=O)c1ccc(C(=O)O)cc1 | i | i | i | i
Cc1ccccc1Oc1nc2c(C)cccn2c(=O)c1/C=C(\C#N)C(=O)NCC1CCCO1 (stereo not given) | i | i | 33.5 | i
COc1ccc2nc3oc(C(=O)N4CCOCC4)cc3cc2c1 | i | i | 64 | i
COc1cccc(C2Nc3ccc(C(=O)c4ccccc4)cc3NC3=C2C(=O)CCC3)c1 (stereo not given) | i | i | 60 | i
CCSc1nnc2c(n1)OC(c1ccc(-c3cccc(Cl)c3C)o1)N(C(C)=O)c1ccccc1-2 (stereo not given) | i | i | i | i
Cc1cc(Br)cc(/C=N\NC(=O)c2ccc(N)cc2)c1O | i | i | 65.5 | i
O=C(CN1CCCCCC1)N/N=C/c1cccc2ccccc12 | i | i | i | i
Cc1cc(=O)[nH]c(NC2CCN(C(=O)C(C)(C)c3ccc(Cl)cc3)CC2)n1 | i | i | i | i
CCOC(=O)c1cc2c(=O)n3ccccc3nc2n(CCOC)c1=NC(=O)C(C)(C)C | i | i | i | i
CC(CNC(=O)c1ccc2c(c1)CC(c1nc3ccc(-c4ccnc(N)n4)cc3[nH]1)CO2)c1cccs1 (stereo not given) | i | i | 45 | 2.7
CC(C)(C)c1csc(NC(=O)c2cc([N+](=O)[O-])cc([N+](=O)[O-])c2)n1 | i | i | i | i
CCn1c(C)[n+](CC)c2ccc(S(=O)(=O)C(F)F)cc21 | i | i | i | i
COc1cc(C2Nc3ccc([N+](=O)[O-])cc3C3C=CCC32)cc(OC)c1OC (stereo not given) | i | i | i | i
N[C@H](Cc1ccc(I)cc1)C(=O)O | i | i | i | i
CCC/C(C)=C/Cc1c(O)c2c(c(C)c1OC)COC2=O | i | i | 66 | i
O=c1[nH]c2ccc(S(=O)(=O)NC3CCCCCCC3)cc2o1 | i | i | i | i
COc1ccc(NC(=O)c2cc([N+](=O)[O-])ccc2Cl)cc1 | i | i | 34 | i
CC(C)(C)c1cc2oc3c(c2cc1OC(=O)c1cccc(Cl)c1)CCCC3 | i | i | i | i
COc1ccc(C(=O)c2sc3nc(C)ccc3c2N)cc1OC | i | i | 33 | i
CCOc1ccc(N2C(=O)CC(Sc3ncn[nH]3)C2=O)cc1 (stereo not given) | i | i | i | i
O=C(c1ccncc1)N1CCN(Cc2cccc(Oc3ccccc3)c2)CC1 | i | i | i | i
CCOC(=O)c1c(NC(=O)Cc2ccccc2)sc2c1CCN(C(=O)OCC)C2 | i | i | i | 5.2
CC(C)NS(=O)(=O)c1ccc(Cc2ccc(S(=O)(=O)NC(C)C)cc2)cc1 | i | i | 35 | i
SMILES | MITF primary | GPR151 ag | TEAD-YAP block | FBW7 act
CCCc1ccc(-c2ccc(F)c(N3C(=O)c4cccc(F)c4C3=O)c2)nc1 | i | i | 62 | i
c1cnc2ccc(Nc3nc(Nc4ccc(N5CCOCC5)cc4)c4ncn(-c5ccsc5)c4n3)cc2c1 | i | i | 38 | i
COc1ccc(-n2nc(C(=O)NCC(=O)N3CCCC3)c3ccccc3c2=O)cc1 | i | i | i | i
Cc1cnc(Nc2ccccn2)nc1Nc1ccc(N2CCOCC2)cc1 | i | i | i | i
CCC(C)c1ccccc1OCCCNCCOC (stereo not given) | i | i | i | i
CC1=C(C(=O)Nc2ccccc2F)C(c2ccsc2)C2=C(CC(C)(C)CC2=O)N1 (stereo not given) | i | i | 54.7 | i
COC(=O)C(NC(=O)C(F)(F)F)(Nc1cc(OC)ccc1OC)C(F)(F)F (stereo not given) | i | i | i | i
O=C(COC(=O)c1ccc2c(c1)OCO2)NC1CCS(=O)(=O)C1 (stereo not given) | i | i | i | i
O=C(NC1CCCCCCC1)c1cccc(N2CCCC2=O)c1 | i | i | 45.9 | i
O=C(Nc1nc2ccccc2s1)c1ccc(C(=O)c2ccccc2)cc1 | i | i | i | i
Cc1c(Br)c([N+](=O)[O-])nn1CC(=O)Nc1ccc(OC(F)(F)F)cc1 | i | i | i | i
OC1CCC(Nc2nc(NC3CCN(Cc4ccccc4)CC3)c3ncn(-c4ccccc4)c3n2)CC1 (stereo not given) | i | i | 42 | i
COc1cc(Cl)cc(/C=N/NC(=O)c2cccc(F)c2)c1O | i | i | 69.7 | i
CCNc1nccc(NCc2cccc(C(F)(F)F)c2)n1 | i | i | 37 | i
Cc1ncn(-c2ccc(Nc3nccc(-c4ccc(C#N)c(N5CCC(O)CC5)c4)n3)cc2)n1 | i | i | 69.5 | i
CCOC(=O)CNC(=O)CSc1ncnc2scc(-c3ccc(Cl)cc3)c12 | i | i | i | i
CC(=O)N1CCSc2cc(S(=O)(=O)N3CCC(Cc4ccccc4)CC3)ccc21 | i | i | 55 | i
CCOC(=O)c1c(C)[nH]c(NC(=O)Nc2ccc(F)cc2)c1C | i | i | i | i
